From PubChem
This is a sample that favours compounds with a hit; in the whole collection about 19% have one here.
DT40 TDP1 CPT: DT40-hTDP1 cell growth loss with CPT; chicken DT40 Tdp1-/-;hTDP1 cells + 20 nM CPT, ATP luminescence, 48 h; 12% of 420,000 active; Potency, µM (doses to about 46.2 µM), for the others: at the top dose activity change, negative = growth inhibition, usual class: inhibitors; note: potency is the fitted concentration of half-maximal effect; nearly all actives have a fitted effect of over 55% in size
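Chicken DT40 Tdp1-/- cells stably complemented with human TDP1 were seeded at 400 cells/well in medium containing 20 nM camptothecin, exposed to pin-transferred compounds, and grown at 37 °C for at least 48 hr. Viability was read as ATP luminescence.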
ELG1 repair inh: blocks ELG1-dependent DNA repair in HEK293T cells; Potency, µM (series often up to 46.1 µM), for the others: top-dose activity change, negative = inhibition, most hits filed as inhibitors; AID 504467; 2.3% of 330,000 active; HEK293T ELG1-luciferase reporter, luminescence, 16 h; DNA damage induced by 5-fluorouridine; note: potency is the fitted concentration of half-maximal effect; nearly all actives have a fitted effect of over 55% in size
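Cells (2,000 per well) received 5-fluorouridine plus test compound or DMSO and were incubated 16 hr at 37 °C, 5% CO2. Luciferase activity was read by luminescence 30 min after ONE-Glo addition; signal suppression marked inhibition of damage-induced ELG1 function.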
IL1B secr inh: inflammasome signaling inhibition, IL-1 beta readout | THP-1 LPS/ATP IL-1B secretion, AlphaLISA, 16 h; stronger effect = lower value | activity change, % at 57.5 µM | 4.7% of 360,000 active | AID 743279; in the data active = activity change below about -50%; inconclusive = mostly about -30% to -49%
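Secreted IL-1B measured by AlphaLISA bead assay after 16 h compound exposure of THP-1 cells; compounds (final up to 57.5 uM) added 1 h before LPS (250 ng/mL) and ATP (1.25 mM) stimulation; lower signal means less secretion.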
Giardia kill: Giardia lamblia killing. Giardia lamblia trophozoite viability. activity change, % at 7.66 µM, hits read low. 0.15% of 340,000 active. AID 540267; in the data active = activity change below about -80%; inconclusive = between about -30% and that limit;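 note: parasites exposed to compound for two days anaerobically before the ATP read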
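Each well holds 100 Giardia trophozoites and compound. After two days (48 hrs) at 37 deg C in anaerobic conditions, ATP is quantified by luminescence.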
TDP1 inh: inhibitors of human tyrosyl-DNA phosphodiesterase TDP1 | Q9NUW8 | Potency, µM (highest dose often 130 µM), for the others: at the top dose activity change, negative = inhibition, most hits filed as inhibitors | AID 485290 | 0.28% of 350,000 active | recombinant TDP1, AlphaScreen DNA substrate cleavage; note: potency is the fitted concentration of half-maximal effect; nearly all actives have a fitted effect of over 40% in size
Target sequence (Q9NUW8 whole entry, looked up): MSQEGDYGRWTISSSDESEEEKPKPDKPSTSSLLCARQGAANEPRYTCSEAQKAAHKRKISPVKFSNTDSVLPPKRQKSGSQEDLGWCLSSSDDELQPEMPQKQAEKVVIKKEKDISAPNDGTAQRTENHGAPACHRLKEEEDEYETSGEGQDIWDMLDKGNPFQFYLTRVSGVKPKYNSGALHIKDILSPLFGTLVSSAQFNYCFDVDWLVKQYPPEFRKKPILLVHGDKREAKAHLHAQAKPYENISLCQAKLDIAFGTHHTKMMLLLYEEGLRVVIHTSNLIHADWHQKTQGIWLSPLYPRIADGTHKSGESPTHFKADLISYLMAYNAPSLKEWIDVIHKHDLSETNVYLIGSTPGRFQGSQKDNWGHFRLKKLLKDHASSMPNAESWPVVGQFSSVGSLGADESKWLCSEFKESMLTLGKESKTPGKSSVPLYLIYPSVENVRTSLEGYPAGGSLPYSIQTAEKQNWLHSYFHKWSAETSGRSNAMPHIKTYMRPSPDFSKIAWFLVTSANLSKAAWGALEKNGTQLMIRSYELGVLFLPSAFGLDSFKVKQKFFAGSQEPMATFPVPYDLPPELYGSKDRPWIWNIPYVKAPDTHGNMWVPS
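Enzyme-compound mixtures sat 15 min at room temperature, followed by a 5 min reaction with 15 nM final substrate and 10 min with AlphaScreen beads. Recombinant human Tdp1 was used at 1 nM final.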
DT40 TDP1 no CPT: qHTS for Inhibitors of human tyrosyl-DNA phosphodiesterase 1 (TDP1): qHTS in cells in absence of CPT; Potency, µM (series often up to 46.2 µM), inactives show at the top dose activity change, negative = growth inhibition, usual class: inhibitors; DT40 Tdp1-/- hTDP1 cells, no CPT, ATP luminescence, 48 h; 15% of 420,000 active; note: potency is the fitted concentration of half-maximal effect; nearly all actives have a fitted effect of over 55% in size
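Seeded 400 DT40-hTDP1 cells/well (vehicle DMSO, no 20 nM CPT); pinned compounds; ≥48 hr at 37 °C; CellTiter-Glo luminescence as viability measure.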
* hit, by the source's call; i = inactive; ? = inconclusive; nt = no result given; [ ] = remark or other dose. Unless noted, calls come from the whole dose curve; as a rule, active = well fitted curve in the direction sought with a large enough effect; inconclusive = small, poorly fitted or top-dose-only effect, or another doubt; inactive = no such curve, though single readings can be large; an effect the other way counts as inactive or inconclusive. % is set by controls: 0 for no effect and ±100 for the full control effect.

SMILES	DT40 TDP1 CPT	ELG1 repair inh	IL1B secr inh	Giardia kill	TDP1 inh	DT40 TDP1 no CPT
O=C(C1CCC(=O)N1Cc1ccccc1Cl)N1CCN(c2cccc(Cl)c2)CC1 (stereo not given)	23µM*	-8%	-2	10	2%	23µM*
Cc1ccc(Cc2c(C)nn(-c3nc(C)c(C(=O)N4CCCCC4C)s3)c2C)cc1 (stereo not given)	?	nt	nt	nt	6%	15µM*
O=C(Nc1ccccc1[N+](=O)[O-])C1COc2ccccc2O1 (stereo not given)	2%	?	10	-6	nt	0%
CC(C)(C)OC(=O)N1CCC(c2c(C(=O)NCCc3ccccc3)cnn2-c2ccc(F)cc2)CC1	?	nt	nt	nt	-3%	16µM*
Cc1ccc(C)c(NS(=O)(=O)c2ccc3c(c2)n(C)c(=O)n3C)c1	-20%	nt	nt	nt	4%	-16%
CCc1ccccc1N(CC(=O)N1CCN(c2ccc(F)cc2)CC1)S(C)(=O)=O	15µM*	-21%	1	1	1%	23µM*
Cc1cc(Cl)ccc1C(O)c1ncc(-c2ccc(Cl)cc2)[nH]1 (stereo not given)	13µM*	nt	-10	nt	nt	?
CC(=O)Nc1ccc(S(=O)(=O)NNC(=O)COc2cc(C)ccc2C(C)C)cc1	-29%	nt	2	-2	8%	-12%
CN(C)S(=O)(=O)c1ccc(C(=O)/C=C/c2cccnc2)cc1	8.2µM*	?	-4	-6	-6%	21µM*
Oc1ccc(Nc2nc(-c3ccc(Cl)cc3)nc3ccccc23)cc1	?	nt	nt	-16	1%	?
O=C(Nc1ccccc1N1CCCC1)c1ccc(Br)o1	?	6%	4	-9	0%	?
CN(C)c1cc[n+](CC(=O)Nc2cccc([N+](=O)[O-])c2)cc1	?	-16%	1	3	nt	3.3µM*
Cc1cccc(Cl)c1NC(=O)N1CCN(c2ccnc3cc(Cl)ccc23)CC1	?	18µM*	-11	4	4%	13µM*
Cc1nc2ccccn2c(=O)c1NC(=O)c1cccc2ccccc12	-27%	?	14	14	nt	?
N#Cc1ccccc1Cn1c(=O)n(CCCC(=O)NCc2ccc3c(c2)OCO3)c(=O)c2sccc21	?	nt	nt	nt	-1%	?
COc1ccc(CCNC(=O)CSc2ccc3nnc(CCNC(=O)c4ccccc4)n3n2)cc1OC	-19%	3%	1	-2	1%	-9%
COc1cccc(CN2CCN(C(=O)c3cc(-c4ccccn4)nc4ccc(Cl)cc34)CC2)c1	?	0%	54	3	5%	18µM*
Cc1cccc(OCC(=O)NCc2cc(C)nc3ccccc23)c1	?	15µM*	52	-8	5%	?
COCC(=O)N1CCC2(CC1)CCN(c1ncccn1)CC2	13%	nt	nt	nt	nt	-7%
Cc1cccc(NNC(=S)Nc2ccccc2)c1	4.1µM*	nt	-30	nt	nt	2.6µM*
CC1=NN(C(=O)c2ccc(C)o2)C(O)(c2ccccc2)C1 (stereo not given)	4.6µM*	29%	10	1	3%	4.6µM*
Nc1ccccc1C(=O)Nc1ccc(Cl)cc1Cl	-18%	?	-2	-2	0%	?
CCOC(=O)c1c(N)n(-c2cccc(OC)c2)c2nc3ccccc3nc12	nt	nt	nt	nt	-9%	nt
O=C(Nc1ccc(Br)cc1)c1cccc(S(=O)(=O)Nc2ccccn2)c1	-17%	-22%	i	11	3%	16µM*
Cc1c(C)n(Cc2ccccc2)c2ccc(C(=O)NCCc3ccccc3Cl)cc12	21µM*	nt	nt	nt	5%	?
SMILES	DT40 TDP1 CPT	ELG1 repair inh	IL1B secr inh	Giardia kill	TDP1 inh	DT40 TDP1 no CPT
Cc1ccccc1Cn1nc(C)c(NC(=O)C2c3ccccc3Oc3ccccc32)c1C	12µM*	1%	17	4	0%	15µM*
C=C(C)COc1ccc(-c2n[nH]c(C)c2-c2ccc(OC)cc2)c(O)c1	?	-41%	-51*	7	8%	?
COc1ccc(/C=C/c2nc3ccccc3n2Cc2ccc(OC)c(OC)c2)cc1	?	?	-54*	-27	3%	?
CCc1c(C)sc2nc(SCC(=O)Nc3cc(C)on3)n(CCOC)c(=O)c12	?	-2%	-5	-8	2%	1.2µM*
Cc1cnc(C(=O)Nc2ccc(C)c(S(=O)(=O)N(C)C)c2)cn1	?	?	6	-8	6%	15µM*
COc1ccc2[nH]cc(CCNC(=O)c3ccc4ccccc4n3)c2c1	?	?	-3	-5	10%	?
COCCNC(=O)C1CCCN(Cc2cccc(Cl)c2)CC1 (stereo not given)	-23%	nt	16	nt	nt	-14%
CCCCCc1nc2c(C#N)c(-c3ccc(Cl)cc3)ccn2n1	-26%	-1%	-15	-12	0%	-22%
O=C(CN1C(=O)NC2(CCCC2)C1=O)OCc1ccc(Br)cc1	?	7%	-28	-25	-8%	?
Cn1cnnc1SCc1ccc(C(=O)NN)cc1	13%	-4%	0	11	7%	-3%
N#CC(c1ccccc1)C(CC(=NO)c1ccccc1)c1ccccc1 (stereo not given)	23µM*	nt	?	nt	nt	10µM*
CCOC(=O)c1c(NC(=O)c2ccccc2Cl)sc2c1CCCC2	?	nt	nt	nt	-2%	?
CN(C)c1cc(NC(=O)CNC(C)(C)C)c(O)c2c1C[C@H]1C[C@H]3[C@H](N(C)C)C(=O)C(C(N)=O)=C(O)[C@@]3(O)C(=O)C1=C2O	10%	nt	nt	nt	nt	4%
CCN(CCO)c1ncnc2c1sc1nc(C(C)C)c3c(c12)CC(C)(C)OC3	?	?	2	33	-2%	?
S=C(Nc1ccc(Br)cc1Cl)NN1CCOCC1	2%	1%	-12	-11	-5%	-11%
O=C(c1ccc(Cl)cc1Cl)N1CCN(c2ccc(N3CCOCC3)nn2)CC1	-27%	?	13	-23	-1%	?
OCc1ccccc1-c1cnc2sc(NCc3ccc(F)cc3)nn12	?	nt	1	nt	nt	?
